Several values for one entry are separate records, joined by “and”; a condition that tells them apart may be missing. Equal entries are not always repeated. For some assays here: Entries with a potency or affinity are not part of this list. A structure can be active in one record and inactive in another. Activity calls are given as the source filed them. Unless noted, how the calls were made is not given here.
How the values were obtained:
[1] = antimalarial activity against Dd2 strain (AID 2302;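 active means growth inhibition above 50% at the single 2 µM test dose, taken to imply half-maximal potency below 2 µM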;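 further: 0% = DMSO untreated growth and 100% = chloroquine plus artemisinin killed control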); settings: P. falciparum Dd2 in RBCs, LDH growth readout, 72 h; at 2 µM; stronger effect = higher value
[2] = HepG2 cytotoxicity, primary screen, cytotoxicity control for P. falciparum antimalarial project, cell-based, ATP luminescence (AID 2303;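 active means inhibition above 50%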;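 further: 0% = DMSO wells and 100% = digitonin-killed cells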); settings: HepG2 viability, 24-48 h, at 10 µM, stronger effect = higher value
[3] = biological target: L-lactate dehydrogenase (Plasmodium falciparum (isolate CDC / Honduras)) (UniProt Q27743); experiment: PfLDH activity inhibition – cell lysate, 3D7 strain, counter-screen for P. falciparum growth inhibition project (AID 2304);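 further: 0% = vehicle and 100% = reference inhibitor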; settings: P. falciparum 3D7 crude extract, LDH APAD/NBT absorbance; at 2 µM; stronger effect = higher value
[4] = inhibition of 3D7 malaria parasite growth – strain 3D7 (AID 2306);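 further: 0% = DMSO wells and 100% = chloroquine plus artemisinin control wells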; settings: P. falciparum 3D7 erythrocytic growth, LDH absorbance, 72 h; at 2 µM; stronger effect = higher value
[5] = biological target: Calcium-dependent protein kinase 1 (Plasmodium falciparum (isolate 3D7)) (UniProt P62344); experiment: PfCDPK1 kinase inhibitors, biochemical, TCAMS library (AID 1159585; cut-off not given, nearly all actives have IC50 up to about 0.98 µM;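 further: inhibitors leave more ATP so luminescence rises with inhibition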); settings: recombinant PfCDPK1, Kinase-Glo ATP depletion luminescence
[6] = biological target: Plasmodium falciparum protein kinase 6 (PK6, PF3D7_1337100) (UniProt Q8IDW1); experiment: PfPK6 kinase inhibitors, biochemical, TCAMS library (AID 1159586); settings: recombinant PfPK6, Kinase-Glo ATP depletion luminescence
[7] = biological target: Protein kinase 7 (PK7), Plasmodium falciparum 3D7 (PF3D7_0213400) (UniProt Q7YTF7); experiment: inhibition of Plasmodium PK7 catalytic activity – biochemical, TCAMS antimalarial set, Kinase-Glo luminescence (AID 1159587); settings: recombinant PfPK7, Kinase-Glo ATP depletion luminescence
[8] = biological target: Calcium-dependent protein kinase 4 (Plasmodium falciparum (isolate 3D7)) (UniProt Q8IBS5); experiment: PfCDPK4 kinase inhibitors, biochemical, TCAMS library (AID 1159588; cut-off not given, nearly all actives have IC50 up to about 0.91 µM); settings: recombinant PfCDPK4, Kinase-Glo ATP depletion luminescence
Calcium-dependent protein kinase 4 (Plasmodium falciparum (isolate 3D7)), sequence (Q8IBS5 whole entry, looked up): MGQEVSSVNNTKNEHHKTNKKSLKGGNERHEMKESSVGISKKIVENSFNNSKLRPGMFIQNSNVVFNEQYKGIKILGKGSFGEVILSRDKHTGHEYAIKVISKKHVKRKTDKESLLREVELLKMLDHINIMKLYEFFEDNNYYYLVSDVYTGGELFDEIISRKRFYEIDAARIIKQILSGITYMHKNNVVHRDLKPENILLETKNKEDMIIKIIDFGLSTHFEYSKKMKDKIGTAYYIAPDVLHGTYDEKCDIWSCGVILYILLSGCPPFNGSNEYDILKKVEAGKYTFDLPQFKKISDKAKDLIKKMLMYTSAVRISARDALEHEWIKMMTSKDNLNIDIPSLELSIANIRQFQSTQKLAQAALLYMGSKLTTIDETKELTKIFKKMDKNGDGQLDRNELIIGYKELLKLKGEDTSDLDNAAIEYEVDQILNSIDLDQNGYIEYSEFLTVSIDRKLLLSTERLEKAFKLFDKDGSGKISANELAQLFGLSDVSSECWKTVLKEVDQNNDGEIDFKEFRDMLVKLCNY

Protein kinase 7 (PK7), Plasmodium falciparum 3D7 (PF3D7_0213400), sequence (Q7YTF7 1-343): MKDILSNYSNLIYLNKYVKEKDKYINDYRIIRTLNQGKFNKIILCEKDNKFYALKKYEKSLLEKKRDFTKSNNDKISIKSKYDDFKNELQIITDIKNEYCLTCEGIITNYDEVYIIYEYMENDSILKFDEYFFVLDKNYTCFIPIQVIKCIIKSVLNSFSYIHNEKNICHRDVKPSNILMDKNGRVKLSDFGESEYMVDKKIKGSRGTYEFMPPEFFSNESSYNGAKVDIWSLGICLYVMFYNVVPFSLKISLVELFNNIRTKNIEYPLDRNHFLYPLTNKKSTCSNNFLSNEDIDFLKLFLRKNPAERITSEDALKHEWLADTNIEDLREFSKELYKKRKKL
Plasmodium falciparum protein kinase 6 (PK6, PF3D7_1337100), sequence (Q8IDW1 1-305): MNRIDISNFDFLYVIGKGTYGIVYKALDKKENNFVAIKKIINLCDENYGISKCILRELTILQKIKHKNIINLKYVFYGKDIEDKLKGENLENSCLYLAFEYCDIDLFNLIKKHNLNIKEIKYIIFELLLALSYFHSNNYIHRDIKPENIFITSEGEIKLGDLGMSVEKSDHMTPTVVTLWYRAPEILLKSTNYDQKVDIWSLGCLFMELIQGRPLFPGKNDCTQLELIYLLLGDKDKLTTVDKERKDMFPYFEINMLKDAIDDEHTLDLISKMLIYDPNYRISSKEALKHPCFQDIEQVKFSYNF
L-lactate dehydrogenase (Plasmodium falciparum (isolate CDC / Honduras)), sequence (Q27743 whole entry, looked up): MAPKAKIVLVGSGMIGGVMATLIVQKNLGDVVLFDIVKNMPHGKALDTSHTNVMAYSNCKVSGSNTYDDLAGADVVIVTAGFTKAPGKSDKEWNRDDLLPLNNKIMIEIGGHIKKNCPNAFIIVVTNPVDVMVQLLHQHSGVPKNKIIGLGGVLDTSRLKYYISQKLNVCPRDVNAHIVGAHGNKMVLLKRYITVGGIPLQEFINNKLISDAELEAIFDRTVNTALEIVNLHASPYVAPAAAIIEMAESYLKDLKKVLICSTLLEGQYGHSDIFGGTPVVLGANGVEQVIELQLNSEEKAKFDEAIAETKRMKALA
Calcium-dependent protein kinase 1 (Plasmodium falciparum (isolate 3D7)), sequence (P62344 whole entry, looked up): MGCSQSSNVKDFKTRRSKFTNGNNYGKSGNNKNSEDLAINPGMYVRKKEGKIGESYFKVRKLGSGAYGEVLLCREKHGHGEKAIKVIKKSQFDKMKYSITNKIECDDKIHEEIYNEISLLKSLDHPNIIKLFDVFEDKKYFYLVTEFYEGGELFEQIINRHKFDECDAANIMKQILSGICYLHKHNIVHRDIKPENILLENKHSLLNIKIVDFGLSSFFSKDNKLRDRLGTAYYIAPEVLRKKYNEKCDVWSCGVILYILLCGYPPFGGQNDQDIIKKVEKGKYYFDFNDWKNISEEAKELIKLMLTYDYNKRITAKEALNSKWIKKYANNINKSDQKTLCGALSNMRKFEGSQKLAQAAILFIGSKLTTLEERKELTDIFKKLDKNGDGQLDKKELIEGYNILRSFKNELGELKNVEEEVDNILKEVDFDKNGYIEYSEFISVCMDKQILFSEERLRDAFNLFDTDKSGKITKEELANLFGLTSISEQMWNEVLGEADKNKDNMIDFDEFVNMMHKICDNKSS

Compound | growth inhibition [1] | inhibition [2] | inhibition [3] | growth inhibition [4] | outcome [5] | outcome [6] | outcome [7] | outcome [8]
COc1ccc(F)cc1-c1csc(N(c2ccc(F)cc2)C2CCNCC2)n1 | -3% (inactive) | 15% (inactive) | -1% (inactive) | 94% (active) | inactive | inactive | inactive | inactive
CNC(=O)c1ccc2[nH]cc(C3CCN(CC4CCN(C(=O)/C=C/c5ccc(Cl)c(Cl)c5)CC4)CC3)c2c1 | 88% (active) | 3% (inactive) | 1% (inactive) | 100% (active) | inactive | inactive | inactive | inactive
COc1ccc(C=CC(=O)N2CCC(CN3CCC(c4c[nH]c5ccccc45)CC3)CC2)cc1OC | 4% (inactive) | 20% (inactive) | 0% (inactive) | 94% (active) | inactive | inactive | inactive | inactive
Cc1ccc2[nH]cc(C3CCN(CC4CCC(NC(=O)/C=C/c5ccc(Cl)c(Cl)c5)CC4)CC3)c2c1 (configuration not stated) | 46% (inactive) and 86% (active) | 29% (inactive) and 37% (inactive) | -10% (inactive) and 0% (inactive) | 101% (active) and 94% (active) | inactive | inactive | inactive | inactive
COC(=O)c1ccc(CC(C)NCC(O)c2cc(Cl)c(N)c(Cl)c2)cc1 (configuration not stated) | 66% (active) | -2% (inactive) | -7% (inactive) | 91% (active) | inactive | inactive | inactive | inactive
Oc1cccc(C2CCCN(Cc3cccc4cc[nH]c34)C2)c1 (configuration not stated) | 82% (active) | 16% (inactive) | -2% (inactive) | 101% (active) | inactive | inactive | inactive | inactive
Cc1c(C)c2c(c(C)c1O)CC[C@@](C)(C(=O)N1CCC(CN3CCC(c4c[nH]c5ccccc45)CC3)CC1)O2 | 90% (active) | 21% (inactive) | 3% (inactive) | 98% (active) | inactive | inactive | inactive | inactive
NC(=NCCCCCCN=C(N)/N=C(\N)c1ccc(Cl)cc1)/N=C(\N)c1ccc(Cl)cc1 | 99% (active) | 10% (inactive) | -9% (inactive) | 98% (active) | inactive | inactive | inactive | inactive
COC(=O)c1ccc(CC(C)NCC(O)c2cccc(C(F)(F)F)c2)c(Cl)c1 (configuration not stated) | 98% (active) | -10% (inactive) | 1% (inactive) | 99% (active) | inactive | inactive | inactive | inactive
CCN1CC=C(c2c[nH]c3ccccc23)CC1 | 58% (active) | 27% (inactive) | -1% (inactive) | 84% (active) | inactive | inactive | inactive | inactive
COc1cccc(CN2CCC(CCOC(c3ccccc3)c3ccc(Cl)cc3)CC2)c1O (configuration not stated) | 100% (active) | 22% (inactive) | -2% (inactive) | 99% (active) | inactive | inactive | inactive | inactive
O=C(Nc1ccccc1C(F)(F)F)NC1CCC(CN2CCC(c3c[nH]c4ccccc34)CC2)CC1 (configuration not stated) | 12% (inactive) and 42% (inactive) | 34% (inactive) and 46% (inactive) | -3% (inactive) | 86% (active) and 96% (active) | inactive | inactive | inactive | inactive
CCCCCCCCNCC(O)c1ccc(Cl)c(Cl)c1 (configuration not stated) | 87% (active) | -4% (inactive) | -3% (inactive) | 99% (active) | inactive | inactive | inactive | inactive
COc1cc2nc(N(C)C3CCN(Cc4ccccc4)CC3)nc(N)c2cc1OC | 93% (active) | 19% (inactive) | 1% (inactive) | 99% (active) | inactive | inactive | inactive | inactive
OC(CNC1CCCCCC1)c1ccc(Cl)c(Cl)c1 (configuration not stated) | 98% (active) | -3% (inactive) | -3% (inactive) | 99% (active) | inactive | inactive | inactive | inactive
CC1(C)CCCN(C(=O)Cc2ccc3c(c2)CCCC3)C1CN1CC=CC1 (configuration not stated) | 1% (inactive) | -3% (inactive) | -1% (inactive) | 98% (active) | inactive | inactive | inactive | inactive
CN1CC=C(c2csc3ccc(NC(=O)Nc4ccc(-c5ccncc5)c(Cl)c4)cc23)CC1 | 101% (active) | 10% (inactive) | 6% (inactive) | 102% (active) | inactive | inactive | inactive | inactive
COc1ccc2[nH]cc(C3=CCN(Cc4ccccc4)CC3)c2c1 | 84% (active) | 51% (active) | -5% (inactive) | 90% (active) | inactive | inactive | inactive | inactive
CCCCCC(C)C(C)c1cc(O)c2c(c1)O[C@@]1(C(C)C)CC(O)[C@H](C)[C@@H]2C1 (some centres not stated) | 87% (active) | 1% (inactive) | -3% (inactive) | 93% (active) | inactive | inactive | inactive | inactive

— PubChem BioAssay
